Measured values as given in PubChem BioAssay (Tox21).
Active and inactive are the calls of the source. Unless noted, the call rests on the fitted dose curve; in most records, active means well fitted curve in the direction sought with a large enough effect in the repeat runs; inconclusive means weak or mixed curves; inactive means no such curve, though single readings can be large; an effect the other way counts as inactive or inconclusive.

Legend:
[1] = test system: thyroid hormone receptor (rat, GH3 cells); assay: qHTS assay to identify small molecule agonists of the thyroid receptor (TR) signaling pathway (AID 743066; calls by dose curve)
[2] = qHTS assay to identify small molecule antagonists of the estrogen receptor alpha (ER-alpha) signaling pathway - cell viability counter screen (AID 743074; calls by dose curve;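 further: HEK293 cells carrying ER-alpha-UAS-bla reporter stimulated with 17beta-estradiol; nearly all actives have a fitted effect of over 45% in size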; further: potency means the concentration at half of the fitted maximal effect)
[3] = qHTS assay to identify small molecule antagonists of the estrogen receptor alpha (ER-alpha) signaling pathway using the BG1 cell line - cell viability counter screen (AID 743081);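 further: compound given together with 17beta-estradiol as the ER stimulus; nearly all actives have a fitted effect of over 45% in size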
[4] = target: Aryl hydrocarbon receptor (Homo sapiens) (UniProt P35869); assay: qHTS assay to identify small molecule that activate the aryl hydrocarbon receptor (AhR) signaling pathway (AID 743085); further: nearly all actives have a fitted effect of over 15% in size; further: potency means the concentration at half of the fitted maximal effect;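 on activation: HG2L7.5c1 human HepG2 liver cells with stably integrated DRE-driven firefly reporter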
In short: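 Cell line HG2L7.5c1 (human hepatoma, 20× DRE-luc). Plated, 5 h 37C, compound/DMSO added, 24 h 37C. CellTiter-Fluor 30 min 37C → fluorescence; then ONE-Glo 30 min RT → luminescence.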

[5] = qHTS assay to identify small molecule that activate the aryl hydrocarbon receptor (AhR) signaling pathway - cell viability counter screen (AID 743086);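 further: HepG2 liver cells carrying the AhR DRE luciferase reporter; nearly all actives have a fitted effect of over 45% in size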
In short: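 HepG2-AhR-luc (HG2L7.5c1) cells, 4000/well, treated 24 h at 37 C with compound; viability measured as CellTiter-Fluor fluorescence after 30 min in the same wells as the luciferase read.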

[6] = qHTS assay to identify small molecule antagonists of the peroxisome proliferator-activated receptor gamma (PPARg) signaling pathway - cell viability counter screen (AID 743194); further: nearly all actives have a fitted effect of over 55% in size; further: potency means the concentration at half of the fitted maximal effect
In short: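 Cytotoxicity counter screen in PPARg-bla HEK293H cells, same wells as reporter assay. Compounds plus 50 nM rosiglitazone (final) for 17 h at 37 C, then viability read by CellTiter-Glo luminescence.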

[7] = qHTS assay for small molecule agonists of the antioxidant response element (ARE) signaling pathway - cell viability counter screen (AID 743203; calls by dose curve; further: nearly all actives have a fitted effect of over 55% in size; further: potency means the concentration at half of the fitted maximal effect)
In short: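 Cells (ARE-bla HepG2, 2,000/well) receive DMSO-dissolved compounds after a 5 hrs rest. Plates incubate 16 hrs at 37C/5% CO2. CellTiter-Glo luminescence is then recorded after 30 min at room temperature.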

[8] = qHTS assay for small molecule activators of the heat shock response signaling pathway - cell viability counter screen (AID 743209); further: nearly all actives have a fitted effect of over 50% in size; further: potency means the concentration at half of the fitted maximal effect
In short: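 Quantitative HTS format, Tox21 10K library. HeLa cells carrying an HSE-driven beta-lactamase reporter were treated 5 h at 37 C, then assessed for viability by CellTiter-Glo luminescence.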

[9] = qHTS assay for small molecule activators of the heat shock response signaling pathway (AID 743210; active means well fitted activation curve with a large enough effect in the signal ratio in the repeat runs, with a control signal flat, not every such curve was filed as active; inconclusive means weak or mixed curves; the % refers to the signal ratio;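 further: HeLa cells with beta-lactamase reporter driven by heat shock elements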)
In short: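 Quantitative high-throughput format using an engineered HeLa line in which heat shock response elements drive beta-lactamase; after 5 h with compound, cells received a B/G FRET substrate and fluorescence was read.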

[10] = target: Peroxisome proliferator-activated receptor gamma (Homo sapiens) (UniProt P37231); assay: qHTS assay to identify small molecule antagonists of the peroxisome proliferator-activated receptor gamma (PPARg) signaling pathway (AID 743191; calls by dose curve; further: nearly all actives have a fitted effect of over 30% in size; further: potency means the concentration at half of the fitted maximal effect)
In short: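 GeneBLAzer PPARg UAS-bla HEK293H cells, 5 h post-plating, exposed to compounds 17 h at 37C. LiveBLAzer B/G FRET substrate added for 1 h at room temperature; beta-lactamase reporter read by fluorescence intensity.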

[11] = qHTS assay for small molecule agonists of the antioxidant response element (ARE) signaling pathway (AID 743202; active means well fitted activation curve with a large enough effect in the signal ratio in the repeat runs, not every such curve was filed as active; inconclusive means weak or mixed curves, or effect the other way; inactive means no such curve, though single readings can be large or run the other way; the % refers to the signal ratio; further: potency means the concentration at half of the fitted maximal effect)
In short: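 Agonist mode reporter screen: HepG2 cells with ARE-controlled beta-lactamase are incubated with test compounds for 16 h at 37 C, and beta-lactamase activity is measured as fluorescence of cleaved B/G FRET substrate.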

[12] = target: Estrogen receptor (Homo sapiens) (UniProt P03372); assay: qHTS assay to identify small molecule agonists of the estrogen receptor alpha (ER-alpha) signaling pathway (AID 743075; calls by dose curve;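 further: HEK293 GripTite cells with ER-alpha and UAS-driven beta-lactamase reporter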; further: potency means the concentration at half of the fitted maximal effect)
[13] = target: Estrogen receptor (Homo sapiens) (UniProt P03372); assay: qHTS assay to identify small molecule agonists of the estrogen receptor alpha (ER-alpha) signaling pathway using the BG1 cell line (AID 743079); settings: BG1Luc4E2 cells, ERE-luciferase agonist, 22 h; activation: at 70.3 µM (top of the series); further: nearly all actives have a fitted effect of over 20% in size; further: potency means the concentration at half of the fitted maximal effect
[14] = qHTS assay to identify small molecule antagonists of the estrogen receptor alpha (ER-alpha) signaling pathway using the BG1 cell line (AID 743080; calls by dose curve; further: nearly all actives have a fitted effect of over 25% in size; further: potency means the concentration at half of the fitted maximal effect)
In short: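 Antagonist mode: compounds in DMSO were pinned onto BG1-Luc-4E2 cells alongside 17beta-estradiol agonist, incubated 21.5 h, and ERE-driven luciferase measured with ONE-Glo. Cytotoxicity was multiplexed using CellTiter-Fluor fluorescence.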

[15] = target: Aromatase (Homo sapiens) (UniProt P11511); assay: qHTS assay to identify aromatase inhibitors (AID 743083); further: nearly all actives have a fitted effect of over 55% in size
[16] = qHTS assay to identify aromatase inhibitors - cell viability counter screen (AID 743084);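 further: cells stimulated with testosterone during compound exposure; nearly all actives have a fitted effect of over 55% in size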
[17] = target: Peroxisome proliferator-activated receptor gamma (Homo sapiens) (UniProt P37231); assay: qHTS assay to identify small molecule agonists of the peroxisome proliferator-activated receptor gamma (PPARg) signaling pathway (AID 743094; active means well fitted activation curve with a large enough effect in the signal ratio in the repeat runs, not every such curve was filed as active; inconclusive means weak or mixed curves, or effect the other way; inactive means no such curve, though single readings can be large or run the other way; the % refers to the signal ratio)
In short: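 Stably transfected HEK293H cells (GeneBLAzer PPARg UAS-bla) were incubated with test substances for 17 h at 37C after a 5 h pre-incubation; beta-lactamase activity was then detected by FRET substrate fluorescence.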

[18] = target: Estrogen receptor (Homo sapiens) (UniProt P03372); assay: qHTS assay to identify small molecule antagonists of the estrogen receptor alpha (ER-alpha) signaling pathway (AID 743069; active means well fitted curve in the direction sought with a large enough effect in the signal ratio in the repeat runs, not every such curve was filed as active; inconclusive means weak or mixed curves, or effect the other way; inactive means no such curve, though single readings can be large or run the other way; the % refers to the signal ratio)
In short: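 Reporter cells (ER-alpha-bla, HEK293 background) are conditioned overnight in stripped-serum medium (2% charcoal-stripped FBS). Compound and 17beta-estradiol exposure runs 18 hr at 37C, 5% CO2.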

Measured: Potency

Peroxisome proliferator-activated receptor gamma (Homo sapiens), sequence (P37231 whole entry, looked up): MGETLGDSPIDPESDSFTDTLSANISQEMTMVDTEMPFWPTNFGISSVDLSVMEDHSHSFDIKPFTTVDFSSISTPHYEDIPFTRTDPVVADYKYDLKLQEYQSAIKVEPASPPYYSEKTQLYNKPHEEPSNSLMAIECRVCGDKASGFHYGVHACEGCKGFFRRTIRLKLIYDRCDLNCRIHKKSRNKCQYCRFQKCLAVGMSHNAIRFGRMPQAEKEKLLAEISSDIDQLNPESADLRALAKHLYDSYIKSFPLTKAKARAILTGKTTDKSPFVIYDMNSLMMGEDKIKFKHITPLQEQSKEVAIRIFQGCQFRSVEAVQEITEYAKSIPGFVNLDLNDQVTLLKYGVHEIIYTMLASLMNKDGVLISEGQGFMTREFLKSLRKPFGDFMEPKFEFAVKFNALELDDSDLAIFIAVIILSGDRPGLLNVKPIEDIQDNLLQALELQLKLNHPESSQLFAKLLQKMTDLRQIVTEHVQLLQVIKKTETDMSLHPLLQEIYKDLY
Aryl hydrocarbon receptor (Homo sapiens), sequence (P35869 whole entry, looked up): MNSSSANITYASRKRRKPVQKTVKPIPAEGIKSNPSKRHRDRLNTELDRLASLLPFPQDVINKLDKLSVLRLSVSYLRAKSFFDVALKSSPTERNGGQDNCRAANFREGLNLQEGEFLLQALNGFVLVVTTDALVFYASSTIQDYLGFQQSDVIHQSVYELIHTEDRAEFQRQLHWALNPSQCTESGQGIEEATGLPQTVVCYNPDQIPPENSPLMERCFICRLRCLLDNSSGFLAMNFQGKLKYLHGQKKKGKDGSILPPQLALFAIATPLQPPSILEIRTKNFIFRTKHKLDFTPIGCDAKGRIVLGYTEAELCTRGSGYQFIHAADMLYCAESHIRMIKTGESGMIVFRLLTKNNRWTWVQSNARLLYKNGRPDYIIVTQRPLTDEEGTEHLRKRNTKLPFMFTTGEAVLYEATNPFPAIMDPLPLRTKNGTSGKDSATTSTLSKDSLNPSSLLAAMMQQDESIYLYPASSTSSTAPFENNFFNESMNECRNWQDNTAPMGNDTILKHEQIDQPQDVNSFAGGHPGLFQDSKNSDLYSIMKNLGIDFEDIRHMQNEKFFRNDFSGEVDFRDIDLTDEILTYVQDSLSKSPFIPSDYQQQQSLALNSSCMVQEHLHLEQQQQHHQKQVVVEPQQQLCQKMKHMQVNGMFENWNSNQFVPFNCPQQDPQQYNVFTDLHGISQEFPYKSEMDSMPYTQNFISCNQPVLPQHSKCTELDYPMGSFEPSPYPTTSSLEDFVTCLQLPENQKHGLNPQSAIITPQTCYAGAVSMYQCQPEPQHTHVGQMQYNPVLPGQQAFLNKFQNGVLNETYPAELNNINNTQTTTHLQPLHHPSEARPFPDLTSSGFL
Estrogen receptor (Homo sapiens), sequence (P03372 whole entry, looked up): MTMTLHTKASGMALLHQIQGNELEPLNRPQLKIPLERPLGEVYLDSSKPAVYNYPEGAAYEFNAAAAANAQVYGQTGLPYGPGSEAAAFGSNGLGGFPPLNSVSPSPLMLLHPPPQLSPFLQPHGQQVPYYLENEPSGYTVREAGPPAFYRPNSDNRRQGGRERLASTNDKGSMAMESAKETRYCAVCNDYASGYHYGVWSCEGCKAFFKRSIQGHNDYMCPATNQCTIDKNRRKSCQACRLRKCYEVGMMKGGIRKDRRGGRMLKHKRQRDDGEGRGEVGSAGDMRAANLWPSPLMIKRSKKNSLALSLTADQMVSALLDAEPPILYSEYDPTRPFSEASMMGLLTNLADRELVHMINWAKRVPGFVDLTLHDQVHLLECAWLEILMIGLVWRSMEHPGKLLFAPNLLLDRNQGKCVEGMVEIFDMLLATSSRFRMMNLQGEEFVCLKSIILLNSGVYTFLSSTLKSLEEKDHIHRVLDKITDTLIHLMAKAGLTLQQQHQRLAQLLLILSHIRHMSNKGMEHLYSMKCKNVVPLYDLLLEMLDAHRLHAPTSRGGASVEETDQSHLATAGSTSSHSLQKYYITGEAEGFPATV
Aromatase (Homo sapiens), sequence (P11511 whole entry, looked up): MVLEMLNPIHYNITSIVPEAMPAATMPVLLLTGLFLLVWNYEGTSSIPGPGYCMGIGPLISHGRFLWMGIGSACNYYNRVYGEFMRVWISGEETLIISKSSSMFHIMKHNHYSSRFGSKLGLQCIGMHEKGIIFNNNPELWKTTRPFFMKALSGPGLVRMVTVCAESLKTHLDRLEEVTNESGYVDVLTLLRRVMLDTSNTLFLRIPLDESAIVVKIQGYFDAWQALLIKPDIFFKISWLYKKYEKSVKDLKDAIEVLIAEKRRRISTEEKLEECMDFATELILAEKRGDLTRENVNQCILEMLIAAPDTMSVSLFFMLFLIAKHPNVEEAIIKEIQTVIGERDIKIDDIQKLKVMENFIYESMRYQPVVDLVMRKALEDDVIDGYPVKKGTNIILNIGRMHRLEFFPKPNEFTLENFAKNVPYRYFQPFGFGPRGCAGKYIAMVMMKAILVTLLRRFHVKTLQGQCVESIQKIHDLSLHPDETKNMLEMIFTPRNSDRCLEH

Cc1cc(O)ccc1O
active: [4] 61.8 µM
inactive: [1] | [2] | [3] | [5] | [6] | [7] | [8] | [9]

O=C1Cc2cc(Cl)ccc2N1
active: [11] 21.1 µM
inactive: [10] | [6] | [8] | [9]

CC(C)=CCC/C(C)=C/CC/C(C)=C/C(=O)OCC(=O)[C@@]1(O)CC[C@H]2[C@@H]3CCC4=CC(=O)C=C[C@]4(C)[C@H]3[C@@H](O)C[C@@]21C
inactive: [8]

CCOC(=O)/C=C/C(=O)OCC
inactive: [2] | [12] | [13] | [14] | [3] | [15] | [16] | [4] | [5] | [17] | [6] | [7] | [8] | [9]

CNC(=O)c1cnn(-c2nc(N)c3ncn([C@@H]4O[C@H](CO)[C@@H](O)[C@H]4O)c3n2)c1
inactive: [6] | [11] | [7] | [8] | [9]

CC(=O)c1cc2ccccc2s1
inactive: [11] | [8] | [9]

Cc1cc(O)c(C)c(C)c1O
inactive: [10] | [6] | [7] | [8] | [9]

CC(=O)OCC(=O)NCCCOc1cccc(CN2CCCCC2)c1
inactive: [2] | [3] | [15] | [16] | [5] | [17] | [6] | [11] | [8] | [9]

COC(=O)[C@H]1[C@H]2C[C@@H]3c4[nH]c5cc(OC)ccc5c4CCN3C[C@H]2C[C@@H](OC(=O)/C=C/c2ccc(O)c(OC)c2)[C@@H]1OC
active: [10] 6.68 µM
inactive: [7] | [8]

COc1ccccc1Oc1c(NS(=O)(=O)c2ccc(C(C)(C)C)cc2)nc(-c2ncccn2)nc1OCCO
inactive: [18] | [12] | [13] | [14] | [3] | [15] | [16] | [4] | [5] | [17] | [6] | [7] | [8]

CC(C)(C)CC(=O)OCC(=O)[C@@]1(O)CC[C@H]2[C@@H]3CCC4=CC(=O)C=C[C@]4(C)[C@H]3[C@@H](O)C[C@@]21C
inactive: [6] | [7] | [8]

COC(=O)c1nc(Cl)c(Cl)nc1N
active: [6] 26.6 µM | [7] 23.7 µM | [8] 5.31 µM

COc1ccccc1N1CCN(CCCCNC(=O)c2ccc(-c3ccc(C(C)=O)cc3)cc2)CC1
inactive: [1] | [2] | [12] | [13] | [15] | [16] | [4] | [5] | [17] | [10] | [6] | [7] | [8] | [9]

CCCCN(CCN(CCCC)C(=O)N1CCOCC1)C(=O)N1CCOCC1
inactive: [6] | [8]

Cc1[nH]cnc1CN1CCc2c(c3ccccc3n2C)C1=O
inactive: [2] | [3] | [15] | [16] | [5] | [17] | [6] | [11] | [7] | [8] | [9]

C[C@H]1C[C@H](O)c2ccsc2S1(=O)=O
inactive: [6] | [11] | [8] | [9]

O=C(CCc1ccc(O)cc1)c1c(O)cc(O)cc1O
active: [12] 14.1 µM [inconclusive] | [13] 4.96 µM | [11] 31.3 µM
inactive: [1] | [14] | [3] | [16] | [4] | [5] | [17] | [8]

CCOc1ccc(Cc2nccc3cc(OCC)c(OCC)cc23)cc1OCC
active: [14] 11.4 µM
inactive: [1] | [2] | [12] | [15] | [16] | [5] | [17] | [6] | [7] | [8] | [9]

CS(=O)(=O)c1ccc(-c2cn3ccccc3n2)cc1
inactive: [6]

CCCCCCCCOc1ccc(C(=O)O)cc1
inactive: [1] | [2] | [3] | [16] | [4] | [5] | [6] | [7]

O=c1c(O)c(-c2ccc(O)cc2)oc2cc(O)cc(O)c12
inactive: [1] | [2] | [3] | [16] | [5] | [6] | [11] | [8] | [9]

O=C1C(=O)c2ccccc2C(O)=C1C1CCC(c2ccc(Cl)cc2)CC1 (centres undefined)
active: [2] 2.04 µM | [4] 4.03 µM
inactive: [1] | [12] | [13] | [3] | [15] | [16] | [5] | [17] | [8]

CN(C(=O)CN(CCO)CC(=O)N(C)C(C)(C)Cc1ccccc1)C(C)(C)Cc1ccccc1
inactive: [1] | [2] | [3] | [5] | [6] | [11] | [7] | [8]

CCC(=O)OC
inactive: [18] | [2] | [12] | [13] | [14] | [3] | [15] | [16] | [4] | [5] | [17] | [10] | [6] | [11] | [7] | [8] | [9]

OC(CCN1CCCC1)(c1ccccc1)C1CCCCC1 (centres undefined)
inactive: [1] | [2] | [3] | [15] | [16] | [4] | [5] | [17] | [10] | [6] | [7] | [8] | [9]

CCOC(=O)c1ccc(O)c(O)c1
inactive: [10] | [6] | [11] | [7] | [8] | [9]

O=C1c2ccccc2C(=O)C1c1ccc(Br)cc1
inactive: [18] | [2] | [12] | [13] | [14] | [3] | [15] | [16] | [5] | [17] | [6] | [7] | [8]
